As a reminder, the viability is a per cent measure of how many cells are alive, often set against a control.

These results are taken from PubChem BioAssay.

Where “and” joins values, the source holds several entries; their conditions need not be identical. Equal entries are not always repeated. Calls of active or inactive are those of the source. Cut-off read from the data, not from the text of the source, unless noted: active = nuclear beta-catenin stimulation mostly above about 4.2% (no sharp cut-off); inactive = mostly below about 10%.

Experiment [1] in a line: Wnt pathway potentiators raising nuclear beta-catenin – imaging, WNT3A-conditioned medium, mouse C2C12, NPC library, primary screen (AID 1117326). The following applies: stronger effect = higher value.
A short description of experiment [2]: stimulators of insulin release from INS-1E, primary screen, cell-based, 5 mM glucose, NPC library (AID 1117329;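 active = compound raises insulin release from rat beta cells at 5 mM glucose, no numeric limit stated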). To be noted: rat INS-1E insulin secretion, at 10 µM, stronger effect = higher value.
A short description of experiment [3]: GLP1 release stimulators, primary, NCI-H716, NPC library (AID 1117341;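 active = compound raises GLP1 secretion from the human gut endocrine cells, with no numeric limit stated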). The following applies: NCI-H716 cells, at 10 µM, stronger effect = higher value.
A short description of experiment [4]: growth inhibition of GSK3B-pretreated HCT116 cells – cell-based, CellTiter-Glo, 0.2 to 20 µM (AID 1117336;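 active = compounds lowering colon cancer cell viability after pretreatment blocking the GSK3B kinase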). To be noted: HCT116 viability after GSK3B inhibitor, at 20 µM, stronger effect = higher value.
A short description of experiment [5]: inhibition of endothelial tube formation, primary screen, imaging, VEGF stimulated, CD31 staining, tube area, NPC library (AID 1117340;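 active = compound that reduces growth-factor-driven endothelial tube area in a mixed cell culture, no cutoff stated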). The following applies: VEGF-stimulated ADSC/ECFC co-culture, at 10 µM, stronger effect = higher value.
Experiment [6] in a line: HCT116 colon cancer cell growth inhibition, primary screen, CellTiter-Glo luminescence, NPC library (AID 1117342;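 active = compounds that lower survival of HCT116 colon cancer cells in the luminescence readout, no numeric limit stated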). The following applies: at 20 µM (top of the series). Background: Cellular ATP, detected with luciferase, serves as a proxy for viable cell number.
Experiment [7] is described as follows: reduced SW480 viability measured with CellTiter-Glo, NPC library, primary (AID 1117343;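 active = compounds that lower viability of the colon cancer cells in the luminescence readout, with no numeric limit stated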). The following applies: CellTiter-Glo luminescence; at 20 µM (top of the series) unless noted.
A short description of experiment [8]: NPC library primary testing for decreased DLD-1 cell viability via CellTiter-Glo (AID 1117346;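 active = compounds that lower survival of DLD-1 colon cancer cells in the luminescence readout, no cutoff given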). To be noted: DLD-1 viability, CellTiter-Glo luminescence; at 20 µM (top of the series).
Experiment [9] in a line: P. berghei load reduction in hepatocytes – cell-based, HepG2, luciferase luminescence, HepG2 viability, primary screen (AID 624349; in the data active = parasite load remaining mostly below about 12%, no sharp cut-off; inactive = mostly above about 10%;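 note: 100% = mean of DMSO negative control wells on the same plate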). The following applies: P. berghei liver stage in HepG2, luciferase luminescence, concentration not given here; parasite load remaining: stronger effect = lower value; viability: measured here: HepG2 viability without parasites.
The nature of experiment [10]: viability loss with induced miR-34 in A549 – imaging, A549 dox-inducible miR-34, nuclei and caspase counts, primary screen (AID 1347080;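 active = compounds whose cell count with miR-34 switched on is under 0.7 times the count with it off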). The following applies: A549 miR-34 inducible, Hoechst nuclei count, 48 h.
Experiment [11] deals with NAD(+) hydrolase SARM1 (Homo sapiens) (UniProt Q6SZW1). Put plainly: blocking NAD cleavage by SARM1 SAM-TIR – cell lysate, NAD-Glo luminescence (AID 1508614;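 active = compound whose remaining NAD level is above about 45 nM, limit read from the data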;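 note: higher remaining NAD means stronger inhibition of SARM1 NADase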). The following applies: SAM-TIR HEK293T lysate NADase, at 1 µM, stronger effect = higher value.
For experiment [12], the target named is Mitogen-activated protein kinase 7 (Homo sapiens) (UniProt Q13164). Put plainly: Gal4-ERK5 driven luciferase induction – cell-based, HTS, primary screen (AID 1508626;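 active = luciferase signal above three times the same-plate solvent-only control wells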;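 note: luciferase driven by Gal4-ERK5 fusion binding five Gal4 sites before minimal TATA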). To be noted: HeLa Gal4-ERK5 transactivation, 18 h, at 5 µM, stronger effect = higher value.
A short description of experiment [13]: EMT-state selective cytotoxicity in co-culture – imaging, PC-3E GFP, TEM4-18 mCherry, primary screen (AID 1345086;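 active = compounds killing one labelled cell type while sparing the other, by normalised counts and ratio limits, not self-fluorescent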;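 for all read-outs here: cells exposed to compound for 72 h before imaging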;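 for red/green cell ratio (normalised): normalised mesenchymal count divided by normalised epithelial count so high means epithelial killing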). To be noted: PC-3E GFP / TEM4-18 mCherry co-culture, imaging cell counts, at 1 µM; for red/green cell ratio (normalised): actives lie on both sides, counts scaled to control wells, 1 = unselective.
Experiment [14] can be described thus: compounds altering viability of human ES cells (AID 493140; call rule not given here;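 note: cells exposed to compounds for four days before counting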). To be noted: human embryonic stem cell survival screen; stronger effect = higher value.
Experiment [15] in a line: MELAS cybrid and Rieske KO viability enhancers – cell-based, MELAS cybrids, Rieske KO mouse fibroblasts, CellTiter-Glo, primary screen (AID 1508586;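 active = mean z-score across replicates of 1.96 or higher in either the MELAS or the Rieske mutant cell line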;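 note: z relative to plate mean and SD of compound and empty wells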). To be noted: low glucose.
Where [16] appears, read: stronger effect = lower value, cell number ratio, induced over uninduced.
[17] abbreviates: measured here: relative caspase fold change +Dox/-Dox.
Setting [18] is: measured here: total cells with miR-34 induction, stronger effect = lower value.
The mark [19] stands for this setting: measured here: total cells without miR-34 induction.
Setting [20] is: measured here: epithelial PC-3E GFP cell survival.
[21] abbreviates: measured here: mesenchymal TEM4-18 mCherry cell survival.

NAD(+) hydrolase SARM1 (Homo sapiens), sequence (Q6SZW1 whole entry, looked up, the tested form may be a part): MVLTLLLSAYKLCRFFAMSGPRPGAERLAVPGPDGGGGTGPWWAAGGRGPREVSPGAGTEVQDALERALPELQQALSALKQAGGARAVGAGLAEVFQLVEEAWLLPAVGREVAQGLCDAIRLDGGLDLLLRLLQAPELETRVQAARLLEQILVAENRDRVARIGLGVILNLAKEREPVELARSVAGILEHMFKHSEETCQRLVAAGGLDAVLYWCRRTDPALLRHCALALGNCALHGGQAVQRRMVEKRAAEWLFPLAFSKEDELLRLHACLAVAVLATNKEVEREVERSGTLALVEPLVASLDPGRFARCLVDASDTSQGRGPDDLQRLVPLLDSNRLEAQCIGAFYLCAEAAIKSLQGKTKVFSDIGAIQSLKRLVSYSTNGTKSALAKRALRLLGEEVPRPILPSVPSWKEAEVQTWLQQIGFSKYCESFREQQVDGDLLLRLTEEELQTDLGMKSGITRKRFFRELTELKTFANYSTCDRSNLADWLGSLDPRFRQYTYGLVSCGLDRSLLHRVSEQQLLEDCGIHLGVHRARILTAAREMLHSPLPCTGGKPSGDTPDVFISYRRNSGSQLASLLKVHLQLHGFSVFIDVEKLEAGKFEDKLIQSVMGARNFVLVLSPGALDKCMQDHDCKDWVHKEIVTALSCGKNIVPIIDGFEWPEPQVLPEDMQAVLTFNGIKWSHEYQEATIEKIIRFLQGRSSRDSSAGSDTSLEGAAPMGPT
Mitogen-activated protein kinase 7 (Homo sapiens), sequence (Q13164 whole entry, looked up, the tested form may be a part): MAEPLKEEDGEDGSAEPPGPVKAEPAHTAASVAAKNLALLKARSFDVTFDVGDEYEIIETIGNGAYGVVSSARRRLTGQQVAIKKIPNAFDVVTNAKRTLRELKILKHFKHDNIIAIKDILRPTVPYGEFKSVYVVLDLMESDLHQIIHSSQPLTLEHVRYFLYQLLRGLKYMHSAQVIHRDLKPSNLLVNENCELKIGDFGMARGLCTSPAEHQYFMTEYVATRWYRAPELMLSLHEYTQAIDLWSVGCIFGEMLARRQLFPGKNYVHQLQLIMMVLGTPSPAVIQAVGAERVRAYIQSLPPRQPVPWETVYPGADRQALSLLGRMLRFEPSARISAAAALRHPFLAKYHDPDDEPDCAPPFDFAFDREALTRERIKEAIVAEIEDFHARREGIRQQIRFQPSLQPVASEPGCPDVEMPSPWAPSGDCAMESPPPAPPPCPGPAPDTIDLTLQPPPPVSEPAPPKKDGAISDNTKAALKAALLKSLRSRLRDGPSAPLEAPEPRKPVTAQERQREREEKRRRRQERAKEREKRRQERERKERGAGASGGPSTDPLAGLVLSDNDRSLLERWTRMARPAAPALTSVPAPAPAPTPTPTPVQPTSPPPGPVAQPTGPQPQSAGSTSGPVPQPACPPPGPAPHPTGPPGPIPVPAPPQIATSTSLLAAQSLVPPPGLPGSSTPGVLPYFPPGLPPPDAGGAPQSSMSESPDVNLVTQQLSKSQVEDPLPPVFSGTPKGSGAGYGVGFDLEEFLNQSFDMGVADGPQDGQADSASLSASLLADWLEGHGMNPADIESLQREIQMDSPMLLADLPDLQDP

As to `O=C(NC1CCN(CCc2c[nH]c3ccccc23)CC1)c1ccccc1`, the nuclear beta-catenin stimulation was 1% (inactive) in [1] (at 10 µM) and 2% in experiment [1] (stimulation, at 2 µM). In experiment [2], the insulin secretion stimulation is 1.25% (inactive). Further, the GLP1 secretion stimulation in experiment [3] is -4.5% (inactive).
Turning to `NC(=O)C1(N2CCCCC2)CCN(CCCN2c3ccccc3CCc3ccc(Cl)cc32)CC1`, the nuclear beta-catenin stimulation in [1] (at 10 µM) is 1.5% (inactive); in [1] (stimulation, at 2 µM), 12.3%. Further, the viability decrease in [4] is 99.5% (active). Besides, the tube area decrease in experiment [5] is 109% (active). Besides, the inhibition of viability in experiment [6] was 99.4% (active). Moreover, the viability decrease (inhibition) in experiment [7] and in experiment [8] was 102% (active) in each case.
Consider `O=C(O)CCC(=O)OC[C@@H](NC(=O)C(Cl)Cl)[C@H](O)c1ccc([N+](=O)[O-])cc1`, for which the parasite load remaining in [9] is 75.9% (inactive) and 67.1% (inactive). Besides, in experiment [9], the viability is 75.5% and 91.9%. Besides, the nuclear beta-catenin stimulation was 2.4% (inactive) in experiment [1] (at 10 µM) and 0.4% in experiment [1] (stimulation, at 2 µM). Moreover, the insulin secretion stimulation in [2] is 0% (inactive). In addition, the GLP1 secretion stimulation in experiment [3] is 4.4% (inactive). The fold change in experiment [10] (setting [16]) is 0.886 (inactive); in [10] (setting [17]) it was 1.1. In addition, the cell count in experiment [10] (setting [18]) came out at 11000; in experiment [10] (setting [19]) it was 12500. For the same molecule, the remaining NAD in experiment [11] was 10 nM (inactive). For the same molecule, the luciferase signal in [12] was 44 AU (inactive).
Take `CC1CCC(C(C)C)C(OC(=O)c2ccccc2O)C1` (stereo not drawn): the nuclear beta-catenin stimulation is -1.1% (inactive) in experiment [1] (at 10 µM) and -2.6% in experiment [1] (stimulation, at 2 µM). For the same molecule, the insulin secretion stimulation in experiment [2] was -1% (inactive). Also, the GLP1 secretion stimulation in experiment [3] was -8.7% (inactive).
On the same counts, the results for `CC(=O)NC(=O)c1ccccc1O` are 4.6% (inactive), 0.9%, -0.5% (inactive) and -0.9% (inactive).
As for `CN1CCN(c2cc3c(nn2)Oc2ccccc2N3C)CC1`, the nuclear beta-catenin stimulation in [1] (at 10 µM) is 0.9% (inactive); in experiment [1] (stimulation, at 2 µM), 0.3%. In experiment [2], the insulin secretion stimulation was -1.15% (inactive). For the same molecule, the GLP1 secretion stimulation in experiment [3] was 5.9% (inactive).
In the case of `CCCCC(CC)COC(=O)CC(C(=O)OCC(CC)CCCC)S(=O)(=O)O` (stereo not drawn), the nuclear beta-catenin stimulation in experiment [1] (at 10 µM) was 2.7% (inactive); in experiment [1] (stimulation, at 2 µM) it was -0.9%. The insulin secretion stimulation in [2] was -1.3% (inactive). The GLP1 secretion stimulation in [3] is 84.6% (active). Also, the red/green cell ratio (normalised) in experiment [13] was 0.91 (inactive). The normalised cell number in experiment [13] (setting [20]) worked out at 0.99; in [13] (setting [21]) it was 0.9. For the same molecule, the fold change in experiment [10] (setting [16]) is 0.854 (inactive); in experiment [10] (setting [17]), 1.07. Further, the cell count was 8120 in [10] (setting [18]) and 9510 in experiment [10] (setting [19]). In addition, the remaining NAD in [11] was 10 nM (inactive).
With `CC(=O)N(CC(O)CN(C(C)=O)c1c(I)c(C(=O)NCC(O)CO)c(I)c(C(=O)NCC(O)CO)c1I)c1c(I)c(C(=O)NCC(O)CO)c(I)c(C(=O)NCC(O)CO)c1I` (stereo not drawn), the survival in [14] is 2.67 (inactive). Also, in experiment [9], the parasite load remaining is 80.7% (inactive). Moreover, the viability in [9] was 90.6%. Besides, the nuclear beta-catenin stimulation in [1] (at 10 µM) was 0.8% (inactive); in experiment [1] (stimulation, at 2 µM) it was 1.9%. In experiment [2], the insulin secretion stimulation is 0.95% (inactive). In addition, the GLP1 secretion stimulation in [3] is 2% (inactive). The red/green cell ratio (normalised) in [13] is 1.05 (inactive). Moreover, the normalised cell number in [13] (setting [20]) stood at 1; in [13] (setting [21]) it was 1.05. Besides, the fold change in experiment [10] (setting [16]) is 0.892 (inactive); in experiment [10] (setting [17]) it was 0.943. Further, the cell count is 8820 in experiment [10] (setting [18]) and 9890 in experiment [10] (setting [19]). For the same molecule, the z-score in [15] (MELAS cybrid survival, CellTiter-Glo 48 h, stronger effect = higher value) was 0.435 (inactive); in experiment [15] (Rieske KO mouse fibroblast survival, CellTiter-Glo 72 h), -0.343. For the same molecule, the remaining NAD in experiment [11] was 10 nM (inactive).
On to `CCC(C(=O)OCCOCCN(CC)CC)c1ccccc1` (stereo not drawn), for which the nuclear beta-catenin stimulation in experiment [1] (at 10 µM) was 1.3% (inactive); in [1] (stimulation, at 2 µM) it was -2.5%. Further, in [2], the insulin secretion stimulation is 5.45% (inactive). Further, the GLP1 secretion stimulation in [3] is 7.5% (inactive).
